# Structures can show the parent of a compound that is named as a salt. ± gives the standard deviation of the averaged measurements.
# Legend:
# Assay in all cases: growth (OD600 after 10 h); higher = more growth (less inhibition)
# [1] = tested on: E. coli TESEC Alr+ wild-type control; details: compound 0.1 mM; raw OD600 reference: median of DMSO wells 0.241, cell-free background 0.041
# Method: (§1)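 TESEC Mtb Alr E. coli, or the Alr+ wild-type control, in 384-well plates with Prestwick library compounds at 0.1 mM and 1% DMSO, across arabinose induction levels of 1E3 to 1E7 nM. Growth is read as OD600 after 10 h at 37 °C in triplicate biological replicates.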
# E. coli TESEC Mtb Alr [2] = details: compound 0.1 mM
# Method: as §1
# E. coli TESEC Mtb Asd = details: compound 0.1 mM
# Method: (§2)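 TESEC E. coli strains in which the native enzyme is deleted and replaced by arabinose-inducible Mtb Asd, DapB, CysH or TrpD, each grown in its selective medium. Strains were screened against the Prestwick library at 0.1 mM and 1% DMSO in 384-well format at low and high arabinose induction. Growth is read as OD600 after 10 h in triplicate.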
# E. coli TESEC Mtb DapB = details: compound 0.1 mM
# Method: as §2
# [3] = tested on: E. coli TESEC Alr+ wild-type control; details: compound 0.1 mM; raw OD600 reference: median of DMSO wells 0.49, cell-free background 0.052
# Method: (§3)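 TESEC Mtb Alr E. coli (ΔaraC ΔtolC ΔentC Δalr ΔdadX, arabinose-inducible Mtb Alr) or the Alr+ wild-type control strain, grown in defined M9-fructose medium without D-alanine in 96-well plates with Prestwick library compounds at 0.1 mM and 1% DMSO. Low Alr induction is 0.1 µM arabinose and high induction is 10 mM arabinose.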
# E. coli TESEC Mtb Alr [4] = details: compound 0.1 mM; remark: listed apart in the source
# Method: as §3
# [5] = arabinose 1000 nM, raw OD600 reference: median of DMSO wells 0.294, cell-free background 0.041
# [6] = arabinose 10000 nM, raw OD600 reference: median of DMSO wells 0.264, cell-free background 0.041
# [7] = arabinose 100000 nM, raw OD600 reference: median of DMSO wells 0.201, cell-free background 0.041
# [8] = arabinose 1000000 nM, raw OD600 reference: median of DMSO wells 0.193, cell-free background 0.041
# [9] = arabinose 10000000 nM, raw OD600 reference: median of DMSO wells 0.146, cell-free background 0.041
# [10] = arabinose induction (level): High, raw OD600 reference: median of DMSO wells 0.331, cell-free background 0.041
# [11] = arabinose induction (level): Low, raw OD600 reference: median of DMSO wells 0.417, cell-free background 0.041
# [12] = arabinose induction (level): High, raw OD600 reference: median of DMSO wells […], cell-free background 0.041
# [13] = arabinose induction (level): Low, raw OD600 reference: median of DMSO wells 0.227, cell-free background 0.041
# [14] = arabinose 100 nM, raw OD600 reference: median of DMSO wells 0.413, cell-free background 0.052
# [15] = arabinose 10000000 nM, raw OD600 reference: median of DMSO wells […], cell-free background 0.052
SMILES,growth [1],growth (E. coli TESEC Mtb Alr [2]; [5]),growth (E. coli TESEC Mtb Alr [2]; [6]),growth (E. coli TESEC Mtb Alr [2]; [7]),growth (E. coli TESEC Mtb Alr [2]; [8]),growth (E. coli TESEC Mtb Alr [2]; [9]),growth (E. coli TESEC Mtb Asd; [10]),growth (E. coli TESEC Mtb Asd; [11]),growth (E. coli TESEC Mtb DapB; [12]),growth (E. coli TESEC Mtb DapB; [13]),growth [3],growth (E. coli TESEC Mtb Alr [4]; [14]),growth (E. coli TESEC Mtb Alr [4]; [15])
CC(C)(O)c1ccccc1CC[C@@H](SCC1(CC(=O)O)CC1)c1cccc(/C=C/c2ccc3ccc(Cl)cc3n2)c1 [Montelukast],0.24 ± 0.013,0.281 ± 0.0035,0.317 ± 0.012,0.31 ± 0.019,0.206 ± 0.0075,0.261 ± 0.012,0.219 ± 0.028,0.347 ± 0.065,0.183 ± 0.025,0.253 ± 0.023,0.566 ± 0.061,0.479 ± 0.027,0.376 ± 0.026
CN(C/C=C/c1ccccc1)Cc1cccc2ccccc12 [Naftifine hydrochloride],0.0432 ± 0.0006,0.0444 ± 0.001,0.04317 ± 0.00021,0.045 ± 0.0005,0.0437 ± 0.0015,0.0527 ± 0.00066,0.269 ± 0.035,0.313 ± 0.069,0.125 ± 0.008,0.133 ± 0.0053,0.374 ± 0.0058,0.266 ± 0.14,0.052 ± 0.0013
c1ccc2c(CC3=NCCN3)cccc2c1 [Naphazoline hydrochloride],0.231 ± 0.0088,0.26 ± 0.032,0.268 ± 0.0057,0.191 ± 0.019,0.189 ± 0.0029,0.147 ± 0.0052,0.238 ± 0.042,0.333 ± 0.048,0.184 ± 0.011,0.21 ± 0.016,0.549 ± 0.075,0.41 ± 0.0069,0.323 ± 0.018
CCCCC(=O)N(Cc1ccc(-c2ccccc2-c2nnn[nH]2)cc1)[C@H](C(=O)O)C(C)C [Valsartan],0.249 ± 0.013,0.307 ± 0.0036,0.27 ± 0.0035,0.213 ± 0.02,0.193 ± 0.014,0.151 ± 0.0071,0.291 ± 0.042,0.396 ± 0.047,0.211 ± 0.011,0.257 ± 0.03,0.557 ± 0.049,0.422 ± 0.016,0.339 ± 0.012
Cc1cnc(C(=O)O)c[n+]1[O-] [Acipimox],0.244 ± 0.006,0.304 ± 0.025,0.247 ± 0.0063,0.218 ± 0.029,0.1751 ± 0.0015,0.1397 ± 0.00085,0.263 ± 0.085,0.282 ± 0.065,0.199 ± 0.013,0.217 ± 0.021,0.497 ± 0.06,0.41 ± 0.009,0.338 ± 0.021
O=C1CC2(CCCC2)CC(=O)N1CCCCN1CCN(c2ncccn2)CC1 [Buspirone hydrochloride],0.2005 ± 0.002,0.274 ± 0.0095,0.2798 ± 0.0023,0.184 ± 0.028,0.198 ± 0.011,0.134 ± 0.0058,0.337 ± 0.021,0.439 ± 0.046,0.1852 ± 0.0015,0.226 ± 0.035,0.454 ± 0.019,0.411 ± 0.0053,0.346 ± 0.011
O=C(c1ccccc1)c1ccc2n1CCC2C(=O)O (centres undefined) [Ketorolac tromethamine],0.222 ± 0.0085,0.262 ± 0.015,0.253 ± 0.013,0.181 ± 0.01,0.195 ± 0.0049,0.137 ± 0.0035,0.381 ± 0.035,0.331 ± 0.036,0.194 ± 0.02,0.216 ± 0.049,0.531 ± 0.076,0.384 ± 0.016,0.326 ± 0.0097
CC1(C)S[C@@H]2[C@H](NC(=O)[C@H](N)c3ccccc3)C(=O)N2[C@H]1C(=O)O [Ampicillin trihydrate],0.235 ± 0.0072,0.279 ± 0.011,0.253 ± 0.013,0.189 ± 0.024,0.1927 ± 0.0013,0.145 ± 0.0022,0.388 ± 0.056,0.394 ± 0.066,0.205 ± 0.013,0.256 ± 0.051,0.479 ± 0.038,0.4271 ± 0.0036,0.338 ± 0.0045

# From the supplement of paper PMC9262897, “Low-cost anti-mycobacterial drug discovery using engineered E. coli” (Nature Communications, 2022)
